Source: PubChem
Mcl1-Bid inh = Mcl-1/Bid interaction inhibition; Q07820; TR-FRET Mcl-1/Bid-Dy647 peptide binding, 1536-well; inhibition, % at 21.7 µM; hit rate 0.97% among 220,000; AID 1021;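 active = compounds that cut the binding signal by more than half at the single screening dose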;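 also: His-tagged Mcl-1 with europium anti-His antibody binding Bid BH3 peptide; 0% = Mcl-1 plus peptide wells and 100% = peptide-only wells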
eIF4E-4G inh = inhibitors of eIF4E and eIF4G interaction in translation initiation; TR-FRET eIF4E-eIF4GI(517-606) binding, 2 h; inhibition, % at 21.7 µM; P63073+Q04637; AID 782; hit rate 0.37% among 220,000;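 also: 0% = full FRET control wells and 100% = background wells lacking eIF4GI fragment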
Mcl-1 Bim block = human Bim-Mcl-1 interaction inhibition. Q07820. Bead-based flow cytometry, Bim peptide-Mcl-1 binding. inhibition, % at 10 µM. hit rate 0.1% among 190,000; in the data active = inhibition above about 40%;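 also: 0% = no compound tracer wells and 100% = peptide blocker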
Mcl1-Noxa inh = disrupts binding of human Mcl-1 to Noxa peptide; Q07820; TR-FRET Mcl-1/Noxa peptide binding, 2 h; inhibition, % at 21.7 µM; hit rate 1.5% among 220,000; AID 1022;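 active = compounds that cut the protein-peptide binding signal by more than 50% relative to plate controls in a single-dose test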;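 also: His-tagged Mcl-1 with rhodamine Noxa BH3 peptide and terbium anti-His antibody; 0% = Mcl-1 plus Noxa peptide wells and 100% = peptide-only wells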
14-3-3 Bad inh = disrupts binding of bovine 14-3-3 zeta to phospho-Bad peptide | inhibition, % at 21.7 µM | hit rate 0.71% among 220,000 | TR-FRET 14-3-3zeta/Dy647-pBad peptide displacement, 1 h;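 active = inhibition above about 70%, limit read from the data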;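 also: 0% = full 14-3-3 plus peptide FRET controls and 100% = background without 14-3-3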
NCF1 inh = inhibitors of human p47phox binding | P14598 | p47phox/p22phox peptide binding, fluorescence polarization, 2 h | inhibition, % at 24.7 µM | hit rate 0.53% among 220,000;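 also: 0% = p47phox with labelled peptide and 100% = labelled peptide alone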
The depositor's hits bear a star; . = no result shown; [ ] = another dose, or the depositor's remark. Compounds with a hit are over-represented: about 3.3% of the library has one in this group of screens.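 The calls were made as follows, unless noted: active = inhibition above about 30% (limit read from the data); inactive = the rest.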

SMILES	Mcl1-Bid inh	eIF4E-4G inh	Mcl-1 Bim block	Mcl1-Noxa inh	14-3-3 Bad inh	NCF1 inh
C1CN(CC2CCN(c3nc4nonc4nc3N3CCSCC3)CC2)CCO1	-12	-2	0	3	-16	34*
COc1cc2c(cc1OC)CN(CC(=O)Nc1ccc(S(=O)(=O)N(C)C)cc1)CC2	-16	-1	1	4	-5	-4
CCCCCC#CCC#CCC#CCC#CCCCC(=O)O	100*	36*	0	103*	89*	-58
CN(C)c1ccc(NC2=C(Cl)C(=O)c3ccccc3C2=O)cc1	-45	16	4	100*	-15	26
Cc1ccc2c(c1)N(C(C)C(=O)NCc1ccc3c(c1)OCO3)C(=O)CO2 (centres undefined)	-55	-2	.	5	5	2
COc1ccc(N2C(=O)CC(S/C(N)=N/N=C/c3ccnc4ccccc34)C2=O)cc1 (centres undefined)	81*	22	-3	35	75*[fluorescence artefact?]	27
O=C1/C(=C/c2cccs2)SC(=S)N1NS(=O)(=O)c1ccccc1	30	0	.	21	2	-1
COc1ccc(NC(=S)N(CCCN2CCCC2)Cc2cccn2Cc2ccc(Cl)cc2)cc1Cl	-30	9	0	28	0	43*
Cc1ccc(-n2c(=O)c3c4c(sc3n3c(=S)[nH]nc23)CCC4)cc1	-44	26	.	17	-4	-3
CC1=CC(C)(C)Nc2ccccc21	28	-7	-1	67*	48	13
CCCOc1ccc(-c2c(C(=O)N/N=C/c3ccc(OC)cc3)nnn2-c2nonc2N)cc1	-27	17	55*	12	5	-8
CCn1c(=N)c(S(=O)(=O)c2ccc(C)cc2)cc2c(=O)n3ccccc3nc21	-6	1	5	-3	-1	20
CC(C)(C)Cc1nnc(NC(=O)Cc2cccs2)s1	-30	25	-6	60*	34	-32
NC(=O)C1(N2CCCCC2)CCN(Cc2nc3ccccc3c(=O)[nH]2)CC1	-10	-12	3	0	-20	-5
CN(C)c1ccc(NC(=O)c2sc(SCC(=O)Nc3ccc(Br)cc3)nc2N)cc1	21	2	1	34	3	0
CCN(CC)Cc1cc(C(=O)O)c(-c2ccccc2)o1	-52	-3	.	-3	1	-6
O=C(O)c1cc(CN2CCOCC2)oc1-c1ccccc1	-16	1	-1	0	76*	3
Cc1cccc(N(CC(=O)NC2CCCCC2)C(=O)Cn2nnc(-c3ccc(C)o3)n2)c1	-14	0	-1	3	-4	-2
O=C(Nc1ccc([N+](=O)[O-])cc1)Nc1ccc(OC(F)F)c(Cl)c1	6	-1	-3	52*	3	-45
O/N=C/c1ccn(-c2ccc(Br)cc2)c1	-9	1	-3	6	-3	6
CCC(C)N1CC(C(=O)O)CC1=O (centres undefined)	-16	.	-1	10	.	47*
COc1ccc(CNC(=O)c2noc(C)c2[N+](=O)[O-])cc1	-15	-1	-2	14	-3	33*
Cc1ccc2nc(NC(=O)c3ccc(N4C(=O)CCC4=O)cc3)sc2c1	0	1	1	58*	0	-29
CNCCCOc1ccc(C)cc1Br	61*	-1	0	25	24	-1
COc1ccc(NS(=O)(=O)c2cccc(NC(=O)CCC(=O)c3ccc(Cl)cc3)c2)cc1	96*	3	-1	-8	1	-13
SMILES	Mcl1-Bid inh	eIF4E-4G inh	Mcl-1 Bim block	Mcl1-Noxa inh	14-3-3 Bad inh	NCF1 inh
O=C1OC(c2ccccc2)=C/C1=C/N1CCCCC1	86*	13	0	14	-11	-24
Cc1nn(Cc2ccccc2)c(C)c1NC(=O)CSc1nc(-c2ccccc2)nc2c1cnn2-c1ccccc1	80*	-33	0	28	30	32*
O=C(Cn1[nH]c(=O)c2ccccc2c1=O)OCC(=O)N1CCc2ccccc2C1	83*	-8	0	3	-9	5
C=CCc1ccccc1OCC(O)CN1CCN(C(=O)OCC)CC1 (centres undefined)	-45	4	-2	12	4	-4
Oc1ccc(/C=N/n2cc(-c3ccccc3)[nH]c2=S)cc1	-41	-3	-9	73*	-6	7
NS(=O)(=O)c1ccc(Sc2nc3ccccc3s2)c([N+](=O)[O-])c1	-14	-1	.	-2	-3	-12
C/C(=N\NC(=O)c1ccc2c(c1)OCO2)c1ccc(O)cc1	-15	-8	.	6	-1	0
CCOc1cc(CNCCCN2CCOCC2)cc(Br)c1OCC(=O)Nc1cccc(C(F)(F)F)c1	21	1	-1	18	79*	-17
Cc1ccc(CNC(=O)CCc2c(C)nc3c(c(C)nn3-c3ccc(C)cc3)c2C)cc1	19	2	0	-2	-1	1
Cc1cc(C)nc(SCC(=O)Nc2nonc2N)n1	-15	-3	-3	5	10	-2
CCc1cc2c(=O)nc3n(c2s1)Cc1ccccc1/C3=C(/O)c1ccc(F)cc1	-50	-7	-2	14	-15	-20
CC(=O)N1CCN(Cc2nc3cc(NC(=O)c4ccc(F)cc4)ccc3n2C)CC1	-16	3	0	-15	1	-6
N#Cc1ccsc1NC(=O)CSc1ncnc2ccccc12	-8	-7	-1	68*	1	-25
CCCCC(=O)Nc1ccc2c(c1)nc(CCN1CCN(C)CC1)n2C	-30	-3	.	12	0	-10
CC(C)(C)c1ccc(CN2N=Nc3ccccc3S2(=O)=O)cc1	20	-11	-3	77*	9	34*
CCC(C)N1CC(C(=O)NC2CCCCC2)CC1=O (centres undefined)	.	.	3	.	.	.
COc1ccc(CN2C(=O)c3cccnc3C2Nc2cc(Cl)c(OC)cc2OC)cc1 (centres undefined)	90*	-6	-5	39	92*	-13
CCC(=O)NC(=S)Nc1ccc(NC(=O)c2cc3ccccc3o2)c(OC)c1	63*	10	-2	31	52	2
C=CCn1c(-c2ccco2)n[nH]c1=S	-29	67*	-2	42	11	32*
CC1CCC2(CC1)NC(=O)N(CC(=O)Nc1sc3c(c1C(N)=O)CCC3)C2=O (centres undefined)	-84	27	3	64*	24	-28
CC(=O)C1=C(C)NC(SCC(N)=O)=C(C#N)C1c1cccnc1 (centres undefined)	97*	4	2	32	-9	-5
CN(C)S(=O)(=O)c1cccc(-c2nn(-c3ccccc3)cc2/C=C2\SC(=S)NC2=O)c1	88*	17	35	108*	-4	-100
O=c1[nH][nH]c2cc(=O)n(-c3ccc(Cl)cc3)nc12	-100	0	2	-6	92*	6
Cc1nonc1C1CCCN1Cc1nc(-c2ccccc2Cl)oc1C (centres undefined)	-30	-1	-3	16	-16	-1
